From PubChem BioAssay AID1347426 (Functional Genomics Laboratory (NCATS/FGL), 2020) come the findings set out here.

The whole screen tested about 31,000 sequences, of which about 1,400 (4.5%) were called active. The entries come from a sample that favours actives as a whole. Values without a mark were called inactive.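 The calls were made as follows: active = median seed-adjusted z-score above 1 or below -1; inactive = the rest.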

The nature of the assay: Novel Modifiers of Survival Motor Neuron (SMN) Protein: Gene Identification via Genome-wide siRNA Screen.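 Also: luminescence tracks full-length SMN protein made from the SMN2 reporter.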 The note with it: HEK293T SMN2-luciferase reporter, siRNA knockdown, 72 h; actives lie on both sides. The method in brief:
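HEK293T cells stably carrying an SMN2 promoter/splicing cassette–luciferase reporter were reverse-transfected with 1 pmol siRNA per well (druggable-genome library, 3 siRNAs per gene) and grown 72 h at 37 °C. Luminescence, normalized to negative-control siRNA and log10-transformed, was scored as MAD.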
(In a reporter assay the amount or activity of a reporter protein is the signal.)
Regarding GAACCACUAUGAUCAUUGATT against DPYSL2, the median seed-adjusted z-score is -0.569.
The figure for CAACAGGUAUAACUACAUATT against CNDP2 is 0.43; for GGAUCAUGCUAAAAGGAGATT against SNRPE it is -2.77 (active); for CAAGGUAUUAUGCAACGUATT against FLG it is 0.221.
The figure for AAGACAUACCGACCUCUUATT against PPIL3 is 0.282; for CCGAAUGAAUGGUGAUAAATT against TUSC3 it is 0.138.
As for GCGCGUUGGUACAAUGGAATT against GOT1, the figure is 0.0103.
Consider GUCUCGUAGUGUUAUGUCUTT against GBA2, for which the median seed-adjusted z-score is 0.143.
The figure for CCUUCUAUCAUGUAAGCUATT against IL1A is 1.12 (active).
The figure for GCUUUGCUCUGUACCCUGATT against CTSK is 0.0972; for CUCCGUAUCAUAGAUGUAATT against PCDHB3 it is 0.304; for CCUAUUCACUUUACACUGUTT against AKR7A2 it is 0.192.
On to CACGGGAUAUGGAACGAAATT against CXCR7, for which the median seed-adjusted z-score is -0.511.
On to CAUUAACCAGUGAACGCAATT against AADAT, for which the median seed-adjusted z-score is 0.0891.
For the sequence CUACCACAAUCAUCGAAAATT against FABP3, the median seed-adjusted z-score is -0.0786.
The figure for ACAUGUGGGUGACGGUUUUTT against SRM is 0; for GAGUAUCUCUGAAACCUCUTT against IL1A it is 1.12 (active).
The figure for GAGAUGAACCGGAACAUCATT against LOC650864 is 0.214.
The figure for AGUACUUUGUAUUGGGAUATT against RCE1 is -1.19 (active); for CGAGGACAUUGAUAACGAATT against CCNB2 it is 0.0328; for GGCUAUACAGGGUAGACAATT against PXDNL it is -0.186.
As for GAUAGAUCGUUUUAAGAGATT against MST4, the median seed-adjusted z-score was 0.343.
As for GCAGGUCACGGUUGAUGUATT against FANCA, the figure is 0.418.
As for AAACAAUUCCAGUCCAGUUTT against IL8RA, the median seed-adjusted z-score is 0.316.
As for CAAAGACUCUGGAAUGAAUTT against PRICKLE2, the figure is -1.12 (active); as for GGUUGUUGUAUACUUGCAATT against LIPJ, 0.295.
As to GAGAAAAUCUAUAUCCGGATT against NR2C2, the median seed-adjusted z-score was -0.498.
The figure for GUGGAACAAUUGUAACAGATT against ETF1 is -1.12 (active).
The figure for CCUGAAUCCUUAGACUUAATT against PROX1 is -0.372; for GCUGAGGAGUCAGUGCAUGTT against TNFRSF18 it is 0.154.
With CAGUGAUGGUUAAGAACGATT against A2M, the median seed-adjusted z-score was -1.96 (active).
As for GUGCAUCUCUUGACAAUUUTT against LIPI, the figure is 0.65; as for CAUUCGCAAAGGAUCGUGATT against PAPSS2, -0.201; as for GCUAGUCUUCUGGAAGUUATT against SRPRB, 0.000693.
In the case of CAAUAAGGCUCAUGCACAATT against GNAQ, the median seed-adjusted z-score is -1.23 (active).
In the case of GGAGGUAUCUAACAAGAUUTT against LPO, the median seed-adjusted z-score was 0.201.
The figure for GCAUAAAACUGAAGGUGGATT against PTPRN is -0.272.
For the sequence CUACCUCUAUAUCACCAAATT against KDELR1, the median seed-adjusted z-score is -0.0168.
The figure for GGAAAGAGUUCAGUCGGAATT against ZNF671 is -0.0551; for GAACAACCUGGAGAAAUAUTT against ENDOG it is -0.336.
As for GGUGGAUGGUAAUAAGGAATT against CTPS2, the figure is 1.08 (active); as for GGAUGACUACAGGCAAGAATT against GPA33, 0.138.
Consider GGAAAAAUAUCCAGCAAAATT against UBE2E2, for which the median seed-adjusted z-score was -1.77 (active).
As for CAUCUACUGUCAUUAACCATT against ITIH5, the figure is -0.289.
As for UCUACGCAGUGGUCACCAATT against BLK, the figure is -0.274; as for CCUGCCCAAUGUGACCUUUTT against MRC2, -1.34 (active); as for GGCAUUAUGUGAAGGCGAATT against SMC5, 0.0666.
The figure for GAAACAGUGCUAGAUAAAATT against SULT1C2 is 0.
For the sequence ACUUAGUCAUCAUCAAGUATT against GK, the median seed-adjusted z-score was -0.474.
For the sequence GGAUUAUUCAUUAUUACAUTT against NDUFB6, the median seed-adjusted z-score was -0.357.
As for GGUGAAUAUUUAUCGUCUATT against CHD1, the figure is -1.03 (active); as for CUGUGAUUGUAGUAGAUCATT against SLC19A3, -0.0232; as for GCACUUUAGAAUCACACGATT against TRMT6, 0.069.
As for GGCUCUUCAUGGACCUUCATT against GPR173, the figure is -0.147; as for GUGUCGUACUCACAUCCAUTT against PTCH2, -0.191; as for CCAGGACAUUCGAAAGCGATT against TRAF4, -1.16 (active).
As for GAAUCUGUCAGGAAUGACATT against RARB, the figure is 0.409.
Regarding GGCUUGAUAUUUGACAGAATT against BBOX1, the median seed-adjusted z-score was 0.152.
Regarding GCACCUUCGUCUACAAGGATT against PDE6A, the median seed-adjusted z-score was 1.25 (active).
As for UGGACUUCGUGGUUCAGCATT against SULT1A1, the figure is -0.26; as for GCGUGUAAAUUCUACUGCATT against RB1, 0.49.
As for CGAGUGAAGUGGGAUGAGATT against STARD5, the figure is -0.0333; as for GCAUCGACCUGAUUCACAATT against AP3B2, -2.45 (active).
As for GAAUAAGAGCACAAGUAAATT against SERPINB13, the figure is 0.0593; as for CCCGGAGAAUUCUCAAUGATT against NENF, -0.778; as for AGACAAAGAUUGAUAAACATT against SLC24A3, 0.0177.
Take GACCCGUUUAUACAACAAATT against MX2: the median seed-adjusted z-score is -0.0346.
As for UGAUUGCACGAACAGCAAATT against MED21, the figure is -1.3 (active); as for CAUUAGUACUUCGAUCUAUTT against PHCA, 0.0568.
The figure for GAUACUCGUAUUAAGCCUATT against USP32 is 0.484.
